# According to PubChem BioAssay AID1508601 (ICCB-Longwood Screening Facility, Harvard Medical School, 2020):
# Screen size: about 5,700 compounds; about 85 (1%) were called active. Rule as the data show it: active = p53-positive nuclei above about 36% (passing the limit was not always enough); inactive = the rest. What follows is part of a selection rich in actives, with near analogues and random picks from the rest.
# Assays:
# [1] = nuclear p53 accumulation, HPV+ cells – imaging, p53-positive nuclei imaging, 24 h, 48 h (AID 1508601); conditions: 24/48 h
# [2] = target: Cellular tumor antigen p53 (Homo sapiens) (UniProt P04637); assay: as above; conditions: 24/48 h, stronger effect = higher value
# [3] = measured here: cell number at 24 h, Library stock concentration: 10 mM
# [4] = measured here: cell number at 48 h, Library stock concentration: 10 mM
# [5] = Library stock concentration: 10 mM
# [6] = measured here: p53 positive nuclei at 24 h, Library stock concentration: 10 mM
# [7] = measured here: cell number at 24 h, concentration not given here
# [8] = measured here: cell number at 48 h, concentration not given here
# [9] = measured here: p53 positive nuclei at 24 h, concentration not given here
# [10] = measured here: cell number at 24 h, Library stock concentration: 46 uM
# [11] = measured here: cell number at 24 h, Library stock concentration: 278 uM
# [12] = measured here: cell number at 24 h, Library stock concentration: 1.67 mM
# [13] = measured here: cell number at 48 h, Library stock concentration: 46 uM
# [14] = measured here: cell number at 48 h, Library stock concentration: 278 uM
# [15] = measured here: cell number at 48 h, Library stock concentration: 1.67 mM
# [16] = Library stock concentration: 46 uM
# [17] = Library stock concentration: 278 uM
# [18] = Library stock concentration: 1.67 mM
# [19] = measured here: p53 positive nuclei at 24 h, Library stock concentration: 46 uM
# [20] = measured here: p53 positive nuclei at 24 h, Library stock concentration: 278 uM
# [21] = measured here: p53 positive nuclei at 24 h, Library stock concentration: 1.67 mM
# Sequence of Cellular tumor antigen p53 (Homo sapiens) (P04637 whole entry, looked up): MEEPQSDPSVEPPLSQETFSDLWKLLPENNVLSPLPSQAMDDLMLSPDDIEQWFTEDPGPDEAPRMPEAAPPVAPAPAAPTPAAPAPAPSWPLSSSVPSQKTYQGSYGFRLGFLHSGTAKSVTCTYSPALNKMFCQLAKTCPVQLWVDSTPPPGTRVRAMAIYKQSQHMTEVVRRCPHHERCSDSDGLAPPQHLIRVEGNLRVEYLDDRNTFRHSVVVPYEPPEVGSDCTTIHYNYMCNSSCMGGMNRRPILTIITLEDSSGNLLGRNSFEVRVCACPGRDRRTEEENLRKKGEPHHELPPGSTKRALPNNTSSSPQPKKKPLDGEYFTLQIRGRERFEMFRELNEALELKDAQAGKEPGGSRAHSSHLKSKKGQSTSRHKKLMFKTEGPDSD
structure (smiles),measurement,setting,value
CCn1cnc2c(Nc3cccc(Cl)c3)nc(NC3CCCCC3N)nc21 (stereo unspecified),"nuclei count, normalised","[1]; measured here: cell number at 24 h, Library stock concentration: 80 uM",108%
same,"nuclei count, normalised","[1]; measured here: cell number at 24 h, Library stock concentration: 400 uM",103%
same,"nuclei count, normalised","[1]; measured here: cell number at 24 h, Library stock concentration: 2 mM",91.4%
same,"nuclei count, normalised",[1]; [3],32.2%
same,"nuclei count, normalised","[1]; measured here: cell number at 48 h, Library stock concentration: 80 uM",110%
same,"nuclei count, normalised","[1]; measured here: cell number at 48 h, Library stock concentration: 400 uM",104%
same,"nuclei count, normalised","[1]; measured here: cell number at 48 h, Library stock concentration: 2 mM",98.2%
same,"nuclei count, normalised",[1]; [4],21.9%
same,"p53-positive nuclei, normalised",[2]; Library stock concentration: 80 uM,-0.102% (inactive)
same,"p53-positive nuclei, normalised",[2]; Library stock concentration: 400 uM,-0.0205% (inactive)
same,"p53-positive nuclei, normalised",[2]; Library stock concentration: 2 mM,0.0322% (inactive)
same,"p53-positive nuclei, normalised",[2]; [5],61.8% (active)
same,"p53-positive nuclei, normalised","[2]; measured here: p53 positive nuclei at 24 h, Library stock concentration: 80 uM",0.0806%
same,"p53-positive nuclei, normalised","[2]; measured here: p53 positive nuclei at 24 h, Library stock concentration: 400 uM",0.000598%
same,"p53-positive nuclei, normalised","[2]; measured here: p53 positive nuclei at 24 h, Library stock concentration: 2 mM",0.126%
same,"p53-positive nuclei, normalised",[2]; [6],48.5%
CCCCCCCCCCCCCCCCOC[C@H](COP(=O)([O-])OCC[N+](C)(C)C)OC(C)=O,"nuclei count, normalised",[1]; [7],107%
same,"nuclei count, normalised",[1]; [8],107%
same,"p53-positive nuclei, normalised",[2]; concentration not given here,-0.0025% (inactive)
same,"p53-positive nuclei, normalised",[2]; [9],-0.0227%
CCCCC/C=C\C/C=C\C/C=C\C/C=C\CCCC(=O)NC(CO)CO,"nuclei count, normalised",[1]; [7],103%
same,"nuclei count, normalised",[1]; [8],109%
same,"p53-positive nuclei, normalised",[2]; concentration not given here,0.067% (inactive)
same,"p53-positive nuclei, normalised",[2]; [9],-0.135%
CC1CN(Cc2ccc(F)cc2)CCN1C(=O)COc1ccc(Cl)cc1NC(N)=O (stereo unspecified),"nuclei count, normalised",[1]; [10],113%
same,"nuclei count, normalised",[1]; [11],111%
same,"nuclei count, normalised",[1]; [12],113%
same,"nuclei count, normalised",[1]; [3],116%
same,"nuclei count, normalised",[1]; [13],112%
same,"nuclei count, normalised",[1]; [14],110%
same,"nuclei count, normalised",[1]; [15],112%
same,"nuclei count, normalised",[1]; [4],112%
same,"p53-positive nuclei, normalised",[2]; [16],-0.174% (inactive)
same,"p53-positive nuclei, normalised",[2]; [17],-0.135% (inactive)
same,"p53-positive nuclei, normalised",[2]; [18],-0.0557% (inactive)
same,"p53-positive nuclei, normalised",[2]; [5],-0.323% (inactive)
same,"p53-positive nuclei, normalised",[2]; [19],0.0345%
same,"p53-positive nuclei, normalised",[2]; [20],-0.0826%
same,"p53-positive nuclei, normalised",[2]; [21],-0.151%
same,"p53-positive nuclei, normalised",[2]; [6],0.0332%
COc1ccc2c3c([nH]c2c1)C(CC(C)C)N1C(=O)C(CCC(=O)OC(C)(C)C)NC(=O)C1C3 (stereo unspecified),"nuclei count, normalised",[1]; [10],116%
same,"nuclei count, normalised",[1]; [11],114%
same,"nuclei count, normalised",[1]; [12],116%
same,"nuclei count, normalised",[1]; [3],118%
same,"nuclei count, normalised",[1]; [13],111%
same,"nuclei count, normalised",[1]; [14],106%
same,"nuclei count, normalised",[1]; [15],106%
same,"nuclei count, normalised",[1]; [4],108%
same,"p53-positive nuclei, normalised",[2]; [16],-0.285% (inactive)
same,"p53-positive nuclei, normalised",[2]; [17],-0.0842% (inactive)
same,"p53-positive nuclei, normalised",[2]; [18],-0.358% (inactive)
same,"p53-positive nuclei, normalised",[2]; [5],-0.016% (inactive)
same,"p53-positive nuclei, normalised",[2]; [19],-0.0846%
same,"p53-positive nuclei, normalised",[2]; [20],0.0359%
same,"p53-positive nuclei, normalised",[2]; [21],-0.151%
same,"p53-positive nuclei, normalised",[2]; [6],0.0251%
NOCCC(N)C(=O)O (stereo unspecified),"nuclei count, normalised","[1]; measured here: cell number at 24 h, Library stock concentration: 500 nM",99.2%
same,"nuclei count, normalised","[1]; measured here: cell number at 24 h, Library stock concentration: 1.5 uM",103%
same,"nuclei count, normalised","[1]; measured here: cell number at 24 h, Library stock concentration: 4.6 uM",103%
same,"nuclei count, normalised","[1]; measured here: cell number at 24 h, Library stock concentration: 13.7 uM",107%
same,"nuclei count, normalised","[1]; measured here: cell number at 24 h, Library stock concentration: 41 uM",111%
same,"nuclei count, normalised","[1]; measured here: cell number at 24 h, Library stock concentration: 123 uM",113%
same,"nuclei count, normalised","[1]; measured here: cell number at 24 h, Library stock concentration: 370 uM",115%
same,"nuclei count, normalised","[1]; measured here: cell number at 24 h, Library stock concentration: 1.111 mM",106%
same,"nuclei count, normalised","[1]; measured here: cell number at 24 h, Library stock concentration: 3.333 mM",110%
same,"nuclei count, normalised",[1]; [3],97.4%
same,"nuclei count, normalised","[1]; measured here: cell number at 48 h, Library stock concentration: 500 nM",98.5%
same,"nuclei count, normalised","[1]; measured here: cell number at 48 h, Library stock concentration: 1.5 uM",106%
same,"nuclei count, normalised","[1]; measured here: cell number at 48 h, Library stock concentration: 4.6 uM",104%
same,"nuclei count, normalised","[1]; measured here: cell number at 48 h, Library stock concentration: 13.7 uM",112%
same,"nuclei count, normalised","[1]; measured here: cell number at 48 h, Library stock concentration: 41 uM",113%
same,"nuclei count, normalised","[1]; measured here: cell number at 48 h, Library stock concentration: 123 uM",115%
same,"nuclei count, normalised","[1]; measured here: cell number at 48 h, Library stock concentration: 370 uM",114%
same,"nuclei count, normalised","[1]; measured here: cell number at 48 h, Library stock concentration: 1.111 mM",108%
same,"nuclei count, normalised","[1]; measured here: cell number at 48 h, Library stock concentration: 3.333 mM",112%
same,"nuclei count, normalised",[1]; [4],102%
same,"p53-positive nuclei, normalised",[2]; Library stock concentration: 500 nM,-0.0211% (inactive)
same,"p53-positive nuclei, normalised",[2]; Library stock concentration: 1.5 uM,-0.092% (inactive)
same,"p53-positive nuclei, normalised",[2]; Library stock concentration: 4.6 uM,-0.0486% (inactive)
same,"p53-positive nuclei, normalised",[2]; Library stock concentration: 13.7 uM,-0.0639% (inactive)
same,"p53-positive nuclei, normalised",[2]; Library stock concentration: 41 uM,0.121% (inactive)
same,"p53-positive nuclei, normalised",[2]; Library stock concentration: 123 uM,-0.0786% (inactive)
same,"p53-positive nuclei, normalised",[2]; Library stock concentration: 370 uM,-0.0673% (inactive)
same,"p53-positive nuclei, normalised",[2]; Library stock concentration: 1.111 mM,-0.0556% (inactive)
same,"p53-positive nuclei, normalised",[2]; Library stock concentration: 3.333 mM,-0.0652% (inactive)
same,"p53-positive nuclei, normalised",[2]; [5],-0.0323% (inactive)
same,"p53-positive nuclei, normalised","[2]; measured here: p53 positive nuclei at 24 h, Library stock concentration: 500 nM",0.111%
same,"p53-positive nuclei, normalised","[2]; measured here: p53 positive nuclei at 24 h, Library stock concentration: 1.5 uM",-0.132%
same,"p53-positive nuclei, normalised","[2]; measured here: p53 positive nuclei at 24 h, Library stock concentration: 4.6 uM",-0.00649%
same,"p53-positive nuclei, normalised","[2]; measured here: p53 positive nuclei at 24 h, Library stock concentration: 13.7 uM",-0.187%
same,"p53-positive nuclei, normalised","[2]; measured here: p53 positive nuclei at 24 h, Library stock concentration: 41 uM",0.0689%
same,"p53-positive nuclei, normalised","[2]; measured here: p53 positive nuclei at 24 h, Library stock concentration: 123 uM",-0.0424%
same,"p53-positive nuclei, normalised","[2]; measured here: p53 positive nuclei at 24 h, Library stock concentration: 370 uM",0.0115%
same,"p53-positive nuclei, normalised","[2]; measured here: p53 positive nuclei at 24 h, Library stock concentration: 1.111 mM",0.0344%
same,"p53-positive nuclei, normalised","[2]; measured here: p53 positive nuclei at 24 h, Library stock concentration: 3.333 mM",-0.136%
same,"p53-positive nuclei, normalised",[2]; [6],-0.121%
